This is an account of results in PubChem BioAssay AID1645855 (Buhrlage Lab, Dana-Farber Cancer Institute and Novartis …, 2021).

About 3,100 (6.6%) of roughly 47,000 compounds were called active. For the sample, actives were picked, then their nearest neighbours and some compounds at random. A number with no mark means an inactive call. Cut-off read from the data, not from the text of the source: active = inhibition above about 30%; inactive = the rest.

This test deals with Ubiquitin carboxyl-terminal hydrolase 17-like protein 5 (Homo sapiens) (UniProt A8MUK1). Nature of the test: blocks human USP17 ubiquitin-rhodamine cleavage (AID 1645855). To be noted: purified USP17, Ub-rhodamine cleavage fluorescence, 3 h; at 50 µM; active compounds read high.
Chain of Ubiquitin carboxyl-terminal hydrolase 17-like protein 5 (Homo sapiens) (A8MUK1 whole entry, looked up): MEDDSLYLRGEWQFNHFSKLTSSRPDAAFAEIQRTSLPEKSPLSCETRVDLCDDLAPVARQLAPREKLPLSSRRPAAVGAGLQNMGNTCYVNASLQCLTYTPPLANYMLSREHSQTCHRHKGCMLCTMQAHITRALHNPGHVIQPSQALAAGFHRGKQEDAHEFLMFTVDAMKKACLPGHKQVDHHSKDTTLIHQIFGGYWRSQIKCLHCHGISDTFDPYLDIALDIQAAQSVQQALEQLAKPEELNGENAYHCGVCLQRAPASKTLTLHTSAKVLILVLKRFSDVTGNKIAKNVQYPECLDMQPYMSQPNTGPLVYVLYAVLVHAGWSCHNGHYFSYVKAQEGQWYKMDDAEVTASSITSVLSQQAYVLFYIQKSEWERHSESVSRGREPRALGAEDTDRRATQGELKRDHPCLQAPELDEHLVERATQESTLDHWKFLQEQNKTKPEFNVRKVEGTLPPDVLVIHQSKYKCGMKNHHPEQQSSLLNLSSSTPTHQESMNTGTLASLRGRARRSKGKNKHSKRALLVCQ
One may read the inhibition as the change of the read-out against control, counted positive when it falls. On to `CCOc1ccc(NC(=S)Nc2ccc(Cc3ccncc3)cc2)cc1`, for which the inhibition was 7.13%.
The value for `CNc1nc2c(c(=O)n1-c1ccccc1)CN(C(=O)c1ccc3ccccc3c1)CC2` was 1.41%.
The value for `COc1cc(C2CC(=O)c3cnc(N4CCc5ccccc5C4)nc3C2)cc(OC)c1OC` (centres undefined) was 7.46%; that for `CC(=O)N1CCCCCC1C1CCN(c2ncccc2C#N)CC1` (centres undefined) was -19%; that for `Cc1nc(C2CCN(S(C)(=O)=O)CC2)nc2c1CCC(=O)N2CC(C)C` was -7.01%.
As to `O=C(NC1CC1)c1nc(-c2ccc(-n3cccc3)cc2)no1`, the inhibition is 43.1% (active).
To `CC(=O)N1CCCC(c2ccnc(Nc3ccccn3)n2)C1` (centres undefined) belongs 6.44%.
Regarding `CCOc1ncccc1C(=O)NNC(=O)c1cn(-c2ccccc2)nc1-c1ccccc1`, the inhibition is 2.51%.
The value for `CC(=O)c1cccc(NC(=O)c2cccc(-c3nc(-c4ccccc4)no3)c2)c1` was 1.73%; that for `O=C(Nc1ccc(-c2nc3cccnc3s2)cc1)C(c1ccccc1)c1ccccc1` was -146%; that for `CCOCCCNc1ncnc2c1sc1nc(N3CCOCC3)c3c(c12)CC(C)(C)OC3` was -1.37%.
Turning to `Cc1noc(-c2ccc3nnc(CC(=O)Nc4ccc(C)c(F)c4)n3c2)n1`, the inhibition is -2.57%.
For `CS(=O)(=O)Nc1cccc(C#CCN)c1`, the inhibition is -24.2%.
As to `O=C(Cc1c(Cl)cccc1Cl)NCc1cccc(C(F)(F)F)c1`, the inhibition was 34.4% (active).
`CC(Oc1ccc2c3c(c(=O)oc2c1)CCC3)C(=O)NCC(=O)N1CC[C@@]2(O)CCCC[C@H]2C1` (some centres undefined): the inhibition was 10.3%.
As to `O=C(NCCc1ccc(F)cc1)N1CC[C@@H]2CN(Cc3ccncc3)S(=O)(=O)[C@@H]2CC1`, the inhibition is -15.9%.
With `COc1ccc(F)c([C@@H]2NC(=O)CC[C@H]2NCc2cccc(O)c2)c1`, the inhibition is -6.39%.
To `O=C(Cc1ccc(F)cc1)Nc1ccccc1Cc1ccccc1` belongs 27.4%; to `Cc1ccccc1CS(=O)(=O)Cc1ccc(C(=O)Nc2noc3ccccc23)o1`, 48.3% (active); to `O=C(Nc1ccc2sc(NC(=O)C3CCCCC3)nc2c1)NC1CCCC1`, 20.6%.
The value for `COC(=O)c1ccc(C(=O)NCC2(O)CCc3ccccc32)cc1` (centres undefined) was -0.0822%; that for `CN(CC(=O)Nc1ccc(F)cc1Cl)Cc1ccc2c(c1)OCO2` was -5.43%; that for `CC(C)Oc1ccc(CNC(=O)C2CCCN(c3ccc(N4CCOCC4)nn3)C2)cc1` (centres undefined) was -6.08%.
The value for `Cc1ccc(C)c(S(=O)(=O)N2CCC(c3nc(C(=O)N(C)C)c(C)o3)CC2)c1` was -7.71%.
In the case of `O=C(COC(=O)CCc1nc2ccccc2c(=O)[nH]1)Nc1ccc(N2CCOCC2)cc1`, the inhibition is -1.46%.
To `CC1CCC(NC(=O)Cn2c(=O)[nH]c3ccccc3c2=O)CC1` (centres undefined) belongs 41.5% (active); to `COc1ccc(CNC(=O)CSc2nnc3c4ccccc4nc(-c4ccco4)n23)cc1`, -17%.
To `O=C(CCCC1=NS(=O)(=O)c2ccccc2N1)Nc1ccc(C(=O)O)cc1` belongs 25.1%; to `Cc1c(Cl)c([N+](=O)[O-])nn1CCCC(=O)NC(C)c1ccccc1` (centres undefined), -29.5%; to `Cc1nnc2n1CC(c1cccc(NC(=O)Cn3ccnc3C(C)C)c1)CC2` (centres undefined), 3.88%.
To `OCc1cc2c([nH]c3ccccc32)c([C@@H](O)CO)n1` belongs -4.94%.
On to `Cc1cc(C(=O)Nc2cccc(F)c2)cc2c1N(C)S(=O)(=O)c1ccccc1-2`, for which the inhibition is 5.77%.
For `Oc1cccc2nc3c(O)cccc3nc12`, the inhibition is 96.1% (active).
As to `Cn1c(CCNC(=O)c2ccc(C(C)(C)C)cc2)nc2cccnc21`, the inhibition is -167%.
The value for `CCOc1ccc(-c2noc(-c3nn(-c4cccc(OC)c4)ccc3=O)n2)cc1` was 72.3% (active); that for `COc1ccccc1NC(=O)Nc1ccc(CCc2nc3ccccc3[nH]2)cc1` was -12.4%.
Take `NC(=O)c1c(NC(=O)c2ccccc2Oc2ccccc2)sc2c1CCN(Cc1ccccc1)C2`: the inhibition was 30.4% (active).
As for `Cc1cccc(N2CCN(C(=O)C3CCCN(S(=O)(=O)N4CCC5(CC4)OCCO5)C3)CC2)c1C` (centres undefined), the inhibition is 9.89%.
As for `O=C(Cc1nnc2c(-c3nc(C4CC4)no3)cccn12)Nc1ccccc1`, the inhibition was 69.9% (active).
The value for `CC(C)c1ccc(OCC(=O)NCc2nnnn2-c2ccc(Cl)cc2)cc1` was 11.8%.
Take `Cc1nn(C)cc1C(=O)Nc1cnn(C)c1C(N)=O`: the inhibition is 5.15%.
Turning to `CC(=O)N1CCc2cc(S(=O)(=O)Nc3ccccc3N3CCN(C)CC3)ccc21`, the inhibition was -8.21%.
The value for `O=C(CCCn1c(=O)c2ccccc2n(Cc2ccccc2F)c1=O)NC1CCCC1` was 21.6%; that for `CCOc1ccc2[nH]c3c(=O)n(Cc4cccnc4)cnc3c2c1` was 25.4%; that for `Cc1cccc(-c2nc(Nc3ccc(O)cc3)c3ccccc3n2)c1` was 69.2% (active).
The value for `COc1ccc(-c2[nH]c3ccccc3c2SCCNC(=O)c2ccc(S(=O)(=O)N3CCOCC3)cc2)cc1` was 56.7% (active); that for `COC(=O)c1cccc(N(C(=O)c2cnccn2)C(C(=O)NC2CCCCC2)c2ccc(OC)c(OC)c2)c1` (centres undefined) was -9.26%.
To `O=C(COC(=O)C1CCN(S(=O)(=O)c2c(Cl)cccc2Cl)CC1)Nc1ccc2c(c1)CCC2` belongs 0.533%.
Turning to `COc1ccc2[nH]c3c(c2c1)CCN1C(=O)N([C@@H](C)C(=O)NCC(=O)O)C(=O)[C@]31C`, the inhibition was 9.34%.
The value for `CCOC(=O)c1cc(C)nc2c1c(=O)n(Cc1nc(-c3ccccc3)oc1C)c(=O)n2C` was -6.3%.
On to `Cc1ccc(CN2CCC(N3CCN(C(=O)c4c(C)nn(C)c4C)CC3=O)CC2)cc1`, for which the inhibition was 2.05%.
With `CNC(=O)c1cnn2c(C3CCCN(c4ncccn4)C3)ccnc12` (centres undefined), the inhibition is 2.6%.
With `O=S(=O)(c1ccccc1F)N1CCCn2nnc(COCC3CC3)c2C1`, the inhibition was 0.743%.
The value for `Cc1cc2nc(N3CCOCC3)n(CC(=O)Nc3ccccc3F)c(=O)c2n1C` was 36% (active); that for `Cc1cccc(NC(=O)Cn2c(C)ncc(C(=O)NC3CCCC3)c2=O)c1C` was 2.77%; that for `Cc1ccc(NC(=O)CCn2cnc3c2c(=O)n(C)c(=O)n3C)cc1` was -13%.
As for `Cc1oc(C2CCC2)nc1C(=O)NCCc1c[nH]c2ccccc12`, the inhibition is 7.03%.
The value for `Cc1c(Cl)cccc1NC(=O)CCn1cnc2ccccc2c1=O` was 55.3% (active).
In the case of `CSc1cccc(NC(=O)COc2ccc(C(=O)c3ccccc3)cc2)c1`, the inhibition is 12.9%.
To `CCN1CCN(C(=O)c2cccn2Cc2noc(-c3ccc(C)cc3)n2)CC1` belongs -1.85%; to `Clc1cc2nc(N3CCN(c4ccccn4)CC3)c3nncn3c2cc1Cl`, 31.5% (active); to `CC(C)CCNC(=O)C1(C)Cn2c(cc3ccccc32)C(=O)N1Cc1ccccc1F` (centres undefined), -0.678%.
To `COc1ccc(NC(=O)c2ccnc(Nc3ccc(OC)cc3)c2)cc1` belongs 68.7% (active).
The value for `c1ccc(-c2nc3c4ccccc4nc(NC4CCCC4)n3n2)cc1` was -4.03%.
With `O=C(C1CCN(S(=O)(=O)c2ccc(Cl)cc2)CC1)N1CC[C@@]2(O)CCCC[C@H]2C1`, the inhibition was -1.48%.
The value for `Cc1ccc2sc(NC(=O)NC(=O)c3c(Cl)cccc3Cl)nc2c1` was 36.4% (active).
To `CN(CC(=O)Nc1cccc(C(F)(F)F)c1)Cc1nc2ccccc2c(=O)[nH]1` belongs -13.9%; to `CN(C)C(=O)C1CN(Cc2cccc(C#N)c2)Cc2ccnn2C1` (centres undefined), -3.45%.
For the compound `CC(C)Cc1cc(-c2nn3c(-c4ccccc4Cl)nnc3s2)n[nH]1`, the inhibition is 42.6% (active).
Regarding `COc1ccc(OC)c(CNC(=O)c2nnc(C(=O)Nc3ccc(F)cc3)s2)c1`, the inhibition was 14.8%.
The value for `COc1ccc(CNC(=O)c2ccccc2N2C(=O)N3CCc4c([nH]c5ccccc45)[C@@]3(C)C2=O)cc1` was 56.3% (active); that for `C\C=C(/C=C(C)/C=C(C)/C=C/C=C(\C)C(=O)[C@]12O[C@H]1[C@@](O)(CCO)NC2=O)C(=O)OC` was -48.6%; that for `CC(=O)N[C@@]12CN(C)CC[C@@H]1[C@@H](c1ccccc1)N(CC(=O)Nc1ccc(F)cc1)C2` was -2.8%.
For `Cc1cc(N2CCCC2)ccc1CN1CCCC(c2nnc3n2CCNCC3)C1` (centres undefined), the inhibition was -63.9%.
For `Cn1c(=O)c2c(nc(N3CCN(C(=O)c4ccco4)CC3)n2CCSc2nc3ccccc3s2)n(C)c1=O`, the inhibition is 0.301%.
For `Cc1cccc(CNC(=O)C2CCN(c3cnc4nccnc4c3)CC2)c1`, the inhibition was -128%.
Take `Cc1ccnc(Nc2nc(-c3ccccc3)c3cc(Cl)ccc3n2)n1`: the inhibition was 91.1% (active).
To `Cc1cc(-c2nnc(SCC(=O)Nc3ccc(Br)c(C)c3)n2N)n[nH]1` belongs 23.4%.
The value for `Clc1ccccc1SCc1nc2ccccc2[nH]1` was 6.98%.
The value for `COc1ccc(-c2ocnc2C(=O)NCc2ccc(OC)c(OC)c2)cc1` was -0.808%.
As to `COc1ccc(-c2nc(-c3cccs3)no2)cc1OC`, the inhibition is -2.65%.
For the compound `CN1[C@@H](CCC(=O)N2CCN(c3ccccc3)CC2)CNC(=O)[C@H]2NCC[C@H]21`, the inhibition is 7.19%.
The value for `COc1cccc(NC(=O)C2Cc3ccccc3N2C(=O)c2ccccc2)c1` (centres undefined) was 57.8% (active); that for `O=C(Nc1cc(Cl)ccc1F)c1cnc(-c2ccccc2)nc1-c1ccncc1` was -172%.
Turning to `CCn1cc(CN2C[C@@H](O)[C@H](NC(=O)c3ccccn3)C2)c(C)n1`, the inhibition is 12.4%.
To `CCC(C(=O)Nc1cc(=O)[nH]c2nc(CCc3ccccc3)nn12)c1ccccc1` (centres undefined) belongs 2.97%; to `O=c1c2ccccc2c(-c2nc(-c3ccncc3)no2)cn1-c1ccc(F)cc1`, 37.7% (active).
To `CCS(=O)(=O)Nc1cc(S(=O)(=O)Nc2cc(Cl)ccc2Cl)ccc1N1CCOCC1` belongs -13%; to `CCc1nc(=O)c2ccccc2n1C1=CCN(Cc2cn(C)nc2C)CC1`, 4.86%.
